PubChem BioAssay (NCATS)
Activity calls are given as the source filed them. A call without a number means that no potency is given here. The call rests on the fitted dose curve; in most records, active means well fitted curve in the direction sought with a large enough effect; inconclusive means small, poorly fitted or top-dose-only effect, or effect the other way, or another doubt; inactive means no such curve, though single readings can be large or run the other way.

Experiment: qHTS of Nrf2 Activators: LOPAC Validation (AID 624149)
Settings: Nrf2/ARE reporter cell assay; series mostly up to 46.1 µM
How it was run: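 AREc32 cells carrying an ARE-driven firefly luciferase were grown overnight in OPTI-MEM with 5% FBS, then exposed to compounds for 24 hr at 37 deg C. Luciferase signal was read after 30 min with Steady-Glo at RT.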
In the case of C/C(O)=C(\C#N)C(=O)Nc1cc(Br)ccc1Br, the Potency is reported as “inactive”.
In the case of N[C@@H](CCl)C(=O)O, the Potency is reported as “inactive”.
In the case of c1ccc2c(c1)[I+]c1ccccc1-2, the Potency is reported as “inactive”.
With C[N+]1(C)CCOC(O)(c2ccc(-c3ccc(C4(O)C[N+](C)(C)CCO4)cc3)cc2)C1 (centres undefined) the Potency was “inactive”.
For C[Se]C[C@H](N)C(=O)O, the Potency was “inactive”.
For Cc1sc2ccccc2c1CC1=NCCN1, the Potency was “inactive”.
For Oc1ccc2c3c1O[C@H]1c4oc5ccccc5c4C[C@@]4(O)C(C2)N(CC2CC2)CCC314 (some centres undefined), the Potency was “inactive”.
With C[N+]1(C)CCN(c2ccccc2)CC1 the Potency was “inactive”.
In the case of OCc1cnc[nH]1, the Potency is reported as “inactive”.
In the case of CCn1cnc2c(Nc3cccc(Cl)c3)nc(N[C@@H]3CCCC[C@@H]3N)nc21, the Potency is reported as “inactive”.
For CN(C(=O)Cc1ccc(Cl)c(Cl)c1)C(CN1CCCC1)c1cccc(OCC(=O)O)c1 (centres undefined), the Potency was “inactive”.
With CCN1C[C@@]2(COC)C3[C@@H](OC)C4[C@@H]1C3([C@@H]1C[C@]3(O)[C@H](OC(=O)c5ccccc5)[C@@H]1[C@]4(OC(C)=O)[C@@H](O)[C@@H]3OC)[C@H](OC)C[C@H]2O the Potency was “inactive”.
In the case of C=CCN1CC[C@]23c4c5ccc(O)c4O[C@H]2/C(=N/NC(=O)c2ccccc2)CC[C@@]3(O)[C@H]1C5, the Potency is reported as “inactive”.
With C[C@@H]1O[C@H](C[N+](C)(C)C)CS1 the Potency was “inactive”.
With Nc1ccc(CCN2CCN(c3cccc(C(F)(F)F)c3)CC2)cc1 the Potency was “inactive”.
With CN1CC[C@@]2(C)c3cc(O)ccc3N(C)C12 (some centres undefined) the Potency was “inactive”.
With NC(N)=NOCC[C@H](N)C(=O)O the Potency was “inactive”.
In the case of COC(=O)N1CCN(C(=O)Cc2ccc(Cl)c(Cl)c2)C(CN2CCCC2)C1 (centres undefined), the Potency is reported as “inactive”.
For CC(C)[C@@]1(NC(=O)[C@@H]2C[C@@H]3c4cccc5[nH]cc(c45)C[C@H]3N(C)C2)O[C@@]2(O)[C@@H]3CCCN3C(=O)[C@H](Cc3ccccc3)N2C1=O, the Potency was “inactive”.
For NC(C(=O)O)c1cc(=O)[nH]o1 (centres undefined), the Potency was “inactive”.
For CO[C@H]1CC=C2CCN3CCC4=C(CC(=O)OC4)[C@]23C1, the Potency was “inactive”.
For c1ccc2c(N3CCNCC3)cccc2c1, the Potency was “inactive”.
In the case of COc1ccc2[nH]c3c(c2c1)CCNC3, the Potency is reported as “inactive”.
With NC(=O)CI the Potency was “inactive”.
In the case of Cc1[nH]c2ccc(O)cc2c1CCN, the Potency is reported as “inactive”.
For CNc1ccc2oc(C[C@H]3O[C@@]4(CC[C@H]3C)O[C@H]([C@H](C)C(=O)c3ccc[nH]3)[C@H](C)C[C@H]4C)nc2c1C(=O)O, the Potency was “inactive”.
In the case of CN1CCC(c2c[nH]c3ccc(O)cc23)CC1, the Potency is reported as “inactive”.
In the case of C=CCN1CC[C@]23c4c5ccc(O)c4O[C@@H]2/C(=N/N=C2\CC[C@@]4(O)C6Cc7ccc(O)c8c7[C@@]4(CCN6CC=C)[C@@H]2O8)CC[C@@]3(O)C1C5, the Potency is reported as “inactive”.
For NC(CCCCCP(=O)(O)O)C(=O)O (centres undefined), the Potency was “inactive”.
For NC(=O)COc1c(F)cc(SCCNS(=O)(=O)c2ccccc2)cc1F, the Potency was “inactive”.
For C=CCN(C1=NCCN1)c1c(Cl)cccc1Cl, the Potency was “inactive”.
In the case of CC(=O)OCC1=C(C(=O)O)N2C(=O)[C@@H](NC(=O)CCC[C@@H](N)C(=O)O)[C@H]2SC1, the Potency is reported as “inactive”.
In the case of CCCN(CCC)C1Cc2cc(OC)c(OC)cc2C1, the Potency is reported as “inactive”.
With CC(N)Cc1c[nH]c2ccc(O)cc12 (centres undefined) the Potency was “inactive”.
